Reference: PubChem BioAssay AID1540 (National Center for Advancing Translational Sciences (NCATS), 2009)
Several values for one entry are separate records, joined by “and”; a condition that tells them apart may be missing. Equal entries are not always repeated. Records with an inconclusive call do not appear. Unmarked numbers belong to inactive results. Activity calls are given as the source filed them. Calls follow the shape of the dose curve; as a rule, active = well fitted activation curve with a large enough effect; inconclusive = small, poorly fitted or top-dose-only effect, or effect the other way; inactive = flat fitted curve, though single readings scatter.

molecular target: Pyruvate kinase PKM (Homo sapiens) (UniProt P14618); assay: Secondary assay for Activators of Human Pyruvate Kinase M2 isoform; settings: purified hPK-M2, LDH-coupled NADH fluorescence kinetic; series mostly up to 57.5 µM; activation: at the top concentration
Description: Confirmatory assay NIH Chemical Genomics Center [NCGC] Matthew G. Vander Heiden, M.D., Ph.D. [Harvard Medical School, 77 Avenue Louis Pasteur, Boston, MA 02115] NCGC Assay Overview: Human pyruvate kinase muscle 2 (hPK-M2)enzyme was supplied as a highly purified (>95% pure) preparation from Harvard Medical School and a secondary assay was used to evaluate compounds. This assay couples the formation of pyruvate from hPK-M2 using lactate dehydrogenase (LDH) and NADH. The depletion of NADH is followed in a fluorescent-based kinetic assay that follows the formation of pyruvate to lactate, as catalyzed LDH (described by Hannaert et al., 2002)1 Pyruvate kinase substrates, PEP and ADP, were present in the assay at 0.1 mM and 4 mM respectively. In this kinetic assay initial rates were determined by following the fluorescence of NADH depletion.
NCGC Assay Protocol Summary: Three uL of substrate mix (final concentration, 50 mM Tris-Cl pH 8.0, 200 mM KCl, 15 mM MgCl2, 0.1 mM PEP, 4.0 mM ADP, and 0.2 mM NADH) was dispensed into black-solid 1536 well plates. 23 nL of compounds were delivered by a pin tool and 1 uL of enzyme mix (final concentrations, 10 nM hPK-M2 and 1 uM of LDH) was added. Plates were immediately placed in ViewLux (Perkin Elmer) and NADH fluorescence was determined at 30 second exposure intervals for between 3 and 6 minutes. Data were normalized to the uninhibited and EC100 activation using known activators such as fructose-bis-phosphate.

Sequence of Pyruvate kinase PKM (Homo sapiens) (P14618 whole entry, looked up, canonical isoform): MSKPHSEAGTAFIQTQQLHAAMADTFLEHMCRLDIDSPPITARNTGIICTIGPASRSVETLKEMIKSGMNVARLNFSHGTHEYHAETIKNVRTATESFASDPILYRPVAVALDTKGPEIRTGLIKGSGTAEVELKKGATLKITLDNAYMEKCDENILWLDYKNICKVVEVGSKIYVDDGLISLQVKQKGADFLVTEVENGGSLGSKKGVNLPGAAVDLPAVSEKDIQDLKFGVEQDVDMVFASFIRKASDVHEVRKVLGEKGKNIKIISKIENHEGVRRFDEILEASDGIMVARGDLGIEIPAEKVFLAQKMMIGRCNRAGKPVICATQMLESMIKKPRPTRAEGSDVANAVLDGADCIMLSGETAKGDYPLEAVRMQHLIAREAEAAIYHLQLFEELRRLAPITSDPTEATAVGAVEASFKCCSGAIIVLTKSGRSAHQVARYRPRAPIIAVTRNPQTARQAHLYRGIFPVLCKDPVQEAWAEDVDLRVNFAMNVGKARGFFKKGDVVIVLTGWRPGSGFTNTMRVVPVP

Compound | Potency | activation [%]
CC(=O)Nc1ccc(S(=O)(=O)N2CCCN(S(=O)(=O)c3ccc4c(c3)OCCO4)CC2)cc1 | 2590 nM (active) | –
Cc1cc2c(s1)c1cnn(Cc3ccc(C(F)(F)F)cc3)c(=O)c1n2C | 2240 nM (active) | –
CNc1cccc(S(=O)(=O)N2CCN(S(=O)(=O)c3ccc4c(c3)OCCO4)CC2)c1 | – | 17.9
C[C@H]1CN(S(=O)(=O)c2ccc3c(c2)OCCO3)CCN1S(=O)(=O)c1c(F)cccc1F | 5010 nM (active) | –
COCCCc1cc(F)c(S(=O)(=O)N2CCN(S(=O)(=O)c3ccc4c(c3)OCCO4)CC2)cc1F | 3160 nM (active) | –
CC(=O)c1cc2c(s1)c1cnn(Cc3ccccc3F)c(=O)c1n2C | 158 nM (active) | –
COc1cc(F)c(S(=O)(=O)N2CCN(S(=O)(=O)c3cccs3)CC2)c(F)c1 | 51.7 nM (active) | –
CC(=O)Nc1ccc(S(=O)(=O)N2CCN(S(=O)(=O)c3ccc4c(c3)OCCO4)CC2)cc1 | 919 nM (active) | –
O=S(=O)(c1ccc2c(c1)OCCO2)N1CCN(S(=O)(=O)c2ccccc2F)CC1 | 316 nM (active) | –
O=S(=O)(c1ccc2c(c1)OCCO2)N1CCN(S(=O)(=O)c2c(F)cccc2F)CC1 | 1 µM (active) and 562 nM (active) | –
Cn1c2cc(CO)sc2c2cnn(Cc3ccccc3F)c(=O)c21 | 141 nM (active) | –
Cc1cc2c(s1)c1cnn(Cc3ccc(C(C)C)cc3)c(=O)c1n2C | 4470 nM (active) | –
O=S(=O)(c1ccc2c(c1)OCCO2)N1CCN(S(=O)(=O)c2ccc3c(c2)OCCO3)CC1 | 398 nM (active) | –
COc1cc(F)c(S(=O)(=O)N2CCN(S(=O)(=O)c3ccc4c(c3)OCCO4)CC2)c(F)c1 | 562 nM (active) | –
COc1cc(F)c(S(=O)(=O)N2CCCN(S(=O)(=O)c3cccc(N)c3)CC2)c(F)c1 | 146 nM (active) and 1.16 µM (active) | –
Cc1cc2c(s1)c1cnn(Cc3ccccc3)c(=O)c1n2C | 199 nM (active) | –
O=S(=O)(c1ccc2c(c1)OCCO2)N1CCN(S(=O)(=O)c2cc(F)c(F)cc2F)CC1 | 562 nM (active) | –
Nc1ccc(S(=O)(=O)N2CCN(S(=O)(=O)c3ccc4c(c3)OCCO4)CC2)cc1 | 163 nM (active) | –
O=S(=O)(c1ccc2c(c1)OCCO2)N1CCN(S(=O)(=O)c2ccc(F)cc2F)CC1 | 501 nM (active) | –
O=S(=O)(c1ccc2c(c1)OCO2)N1CCN(S(=O)(=O)c2c(F)cccc2F)CC1 | 708 nM (active) | –

Compound | Potency | activation [%]
CC1(C)CCc2cc(S(=O)(=O)N3CCN(S(=O)(=O)c4c(F)cccc4F)CC3)ccc2O1 | 5.01 µM (active) and 631 nM (active) | –
Cc1cc2[nH]c3c(=O)n(Cc4ccccc4F)ncc3c2s1 | 708 nM (active) | –
COC(=O)c1cc(F)c(S(=O)(=O)N2CCN(S(=O)(=O)c3ccc4c(c3)OCCO4)CC2)cc1F | 355 nM (active) | –
Cn1c2cc(Br)sc2c2cnn(Cc3c(F)cccc3Cl)c(=O)c21 | 794 nM (active) | –
Cn1c2ccsc2c2cnn(Cc3ccccc3F)c(=O)c21 | 2510 nM (active) | –
O=S(=O)(c1cccc(F)c1)N1CCN(S(=O)(=O)c2ccc3c(c2)OCCO3)CC1 | 1000 nM (active) | –
O=S(=O)(c1ccc2c(c1)OCCO2)N1CCN(S(=O)(=O)c2cccc[n+]2[O-])CC1 | 4470 nM (active) | –
O=S(=O)(c1ccc2c(c1)OCCO2)N1CCN(S(=O)(=O)c2cc(F)c(Br)cc2F)CC1 | 708 nM (active) | –
Cc1nc2ccc(S(=O)(=O)N3CCN(S(=O)(=O)c4c(F)cccc4F)CC3)cc2s1 | 631 nM (active) | –
Cc1cc2c(s1)c1cnn(Cc3cccc(F)c3)c(=O)c1n2C | 1260 nM (active) | –
Cc1cc2c(s1)c1cnn(Cc3ccc(F)cc3)c(=O)c1n2C | 251 nM (active) | –
C=Cc1cc2c(s1)c1cnn(Cc3ccccc3F)c(=O)c1n2C | 562 nM (active) | –
COC/C=C/c1cc(F)c(S(=O)(=O)N2CCN(S(=O)(=O)c3ccc4c(c3)OCCO4)CC2)cc1F | 17800 nM (active) | –
Cc1cc2c(s1)c1cnn(Cc3ccc(F)c(F)c3F)c(=O)c1n2C | 1260 nM (active) | –
COc1cc(F)c(S(=O)(=O)N2CCN(S(=O)(=O)c3cccc(NC(C)=O)c3)CC2)c(F)c1 | 1030 nM (active) | –
COc1ccc(Cn2ncc3c4sc(C)cc4n(C)c3c2=O)cc1F | 1120 nM (active) | –
Nc1cc(S(=O)(=O)N2CCN(S(=O)(=O)c3ccc4c(c3)OCCO4)CC2)ccn1 | – | 8.04
C=CCc1cc(F)c(S(=O)(=O)N2CCN(S(=O)(=O)c3ccc4c(c3)OCCO4)CC2)cc1F | 2000 nM (active) | –
O=C1CN(S(=O)(=O)c2c(F)cccc2F)CCN1S(=O)(=O)c1ccc2c(c1)OCCO2 | 2510 nM (active) | –
Cn1c2cc(C#N)sc2c2cnn(Cc3ccc(F)cc3)c(=O)c21 | 282 nM (active) | –
